Measurements: PubChem BioAssay (NCI)
The panel holds about 79,000 compounds, 15% with a hit somewhere; the sample as a whole holds those more often. Unmarked numbers belong to inactive results. Calls of active or inactive are those of the source. Rule as the data show it: active = growth inhibition above about 70%; inactive = the rest.

Legend:
[1] = NCI Yeast Anticancer Drug Screen. Data for the rad50 strain (AID 155);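 also: 0% = growth of vehicle-only cultures of the same strain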; details: S. cerevisiae rad50 strain growth inhibition, active compounds read high
Method in brief: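 Compounds were tested on a yeast strain with an engineered DNA damage repair alteration; the reported value is growth inhibition normalised to vehicle treatment.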

[2] = NCI Yeast Anticancer Drug Screen. Data for the mec2-1 strain (AID 157); details: S. cerevisiae mec2-1 strain, active compounds read high
Method in brief: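 Test agents were screened against the mec2-1 yeast strain, with defined DNA repair or cell cycle alteration. Growth was scored as inhibition against vehicle-only controls.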

[3] = NCI Yeast Anticancer Drug Screen. Data for the sgs1 mgt1 strain (AID 161);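 also: 0% = growth of cultures given vehicle only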; details: S. cerevisiae sgs1 mgt1 strain, active compounds read high
Method in brief: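 Inhibition of yeast growth, normalised to vehicle-treated controls, is reported for a strain bearing genetic alterations in DNA damage repair.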

[4] = NCI Yeast Anticancer Drug Screen. Data for the cln2 rad14 strain (AID 165);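 also: 0% = growth equal to vehicle treated cultures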; details: S. cerevisiae cln2 rad14 strain, active compounds read high
Method in brief: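 Growth of compound-exposed yeast (cln2 rad14 genotype) measured and expressed as inhibition relative to vehicle.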

[5] = NCI Yeast Anticancer Drug Screen. Data for the bub3 strain (AID 167); details: S. cerevisiae bub3 mutant strain, active compounds read high
Method in brief: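 Growth of a checkpoint-deficient yeast mutant is measured after compound exposure. Values represent inhibition relative to vehicle.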

[6] = NCI Yeast Anticancer Drug Screen. Data for the mlh1 rad18 strain (AID 175); details: S. cerevisiae mlh1 rad18 strain growth inhibition, active compounds read high
Method in brief: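 In this whole-cell yeast screen, a strain with altered DNA damage repair is challenged with compound, and its growth is measured against matched vehicle-treated controls.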

[7] = at 5.0 µM (retest, dose inferred, filed as 0.5)
[8] = at 50.0 µM (retest, dose inferred, filed as 5.0)

| SMILES | growth inhibition [1, 7] | growth inhibition [1, 8] | growth inhibition ([1]; at 50.0 µM) | growth inhibition [2, 7] | growth inhibition [2, 8] | growth inhibition ([2]; at 50.0 µM) | growth inhibition [3, 7] | growth inhibition [3, 8] | growth inhibition ([3]; at 50.0 µM) | growth inhibition [4, 7] | growth inhibition [4, 8] | growth inhibition ([4]; at 50.0 µM) | growth inhibition [5, 7] | growth inhibition [5, 8] | growth inhibition ([5]; at 50.0 µM) | growth inhibition [6, 7] | growth inhibition [6, 8] | growth inhibition ([6]; at 50.0 µM) |
| --- | --- | --- | --- | --- | --- | --- | --- | --- | --- | --- | --- | --- | --- | --- | --- | --- | --- | --- |
| CCOC(=O)C(NC(C)=O)[CH](c1ccc(OC)cc1)[Sn]([c]1ccccc1)([c]1ccccc1)[c]1ccccc1 (configuration not stated) | 99% (active) | 99% (active) | 48.6% | 99% (active) | 99% (active) | 58.1% | 99% (active) | 99% (active) | 48.2% | 98% (active) | 99% (active) | 99% (active) | 99% (active) | 98% (active) | 47.4% | 99% (active) | 99% (active) | 85.4% (active) |
| O=C1/C(=C/c2cccc(F)c2)CCCc2ccccc21 | 3% | 50% | 70% (active) | 4% | 36% | 37.2% | 13% | 67% | 82.5% (active) | -14% | 14% | 12.3% | 14% | 81% (active) | 75.5% (active) | 2% | 75% (active) | 72.7% (active) |
| COP(=O)(OC)OCC1OC(n2cnc3c(N)ncnc32)C(O)C1O (configuration not stated) | -2% | -2% | 96.5% (active) | 2% | 2% | 95.9% (active) | 0% | -2% | 94.5% (active) | 4% | 4% | 89.7% (active) | -1% | -4% | 96.2% (active) | -3% | -5% | 97.3% (active) |
| Cc1cccc(-c2csc(N)n2)c1 | 0% | 77% (active) | 61.1% | 3% | 35% | 41% | 2% | 37% | 78% (active) | -1% | 31% | 39.6% | -1% | 44% | 31.1% | 1% | 63% | 65.2% |
| [Pt].c1ccc(P(CCP(CCP(c2ccccc2)c2ccccc2)CCP(c2ccccc2)c2ccccc2)c2ccccc2)cc1 | 6% | 83% (active) | 71.2% (active) | 36% | 91% (active) | 84.2% (active) | 19% | 89% (active) | 80% (active) | 6% | 91% (active) | 78% (active) | 0% | 92% (active) | 80.2% (active) | 17% | 89% (active) | 79% (active) |
| Cc1oc2c(c1C(=O)c1ccccc1)C(=O)c1ccccc1C2=O | 33% | 99% (active) | 88.2% (active) | 19% | 99% (active) | 92.7% (active) | 31% | 99% (active) | 93.2% (active) | 22% | 98% (active) | 92.8% (active) | 39% | 99% (active) | 91.7% (active) | 25% | 99% (active) | 82% (active) |
| Cc1ccc(N2C(=O)C(C)SC2=S)cc1Cl (configuration not stated) | 2% | -4% | 86.2% (active) | -1% | -1% | 51.9% | 1% | -25% | 94.7% (active) | -2% | -2% | 13.7% | -4% | 1% | 48% | -5% | 1% | 93.5% (active) |
| CCOC(=O)c1c[nH]cc1-c1cn(S(=O)(=O)c2ccccc2)cc1C | 38% | 12% | 29.2% | 34% | 14% | 18.2% | 69% | 21% | 49.6% | 38% | 15% | 43.5% | 89% (active) | 38% | 44% | 82% (active) | 28% | 49% |
| CCn1c(=O)cc2n(C)c3ccccc3n2c1=O | -30% | -23% | 17.3% | 0% | -7% | 17.4% | -15% | -28% | -5.15% | -39% | -24% | 62.7% | -23% | -15% | 0.6% | -36% | -14% | 23.4% |
| O=[N+]([O-])c1ccc(C(Cl)Cc2ccc(Cl)cc2)cc1 (configuration not stated) | 10% | 66% | 90.2% (active) | 7% | 64% | 82.5% (active) | 22% | 91% (active) | 93.7% (active) | -8% | 61% | 62.6% | 20% | 82% (active) | 94.3% (active) | -18% | 71% (active) | 89.1% (active) |
| Brc1ccc(C2c3ccccc3-c3ccccc32)cc1 | 21% | 97% (active) | 94.5% (active) | 16% | 97% (active) | 94.7% (active) | 15% | 95% (active) | 96.6% (active) | 0% | 97% (active) | 94% (active) | 2% | 98% (active) | 95.8% (active) | -4% | 97% (active) | 94.8% (active) |
| C=C1C(=O)OC2C(C)C3C=CC(=O)[C@@]3(C)C(OC(=O)/C(C)=C/C)C1[C@@H]2OC(C)=O (some centres not stated) | 3% | 91% (active) | 80.2% (active) | 16% | 95% (active) | 88.5% (active) | 13% | 92% (active) | 87.8% (active) | 11% | 81% (active) | 79.3% (active) | 4% | 93% (active) | 89.5% (active) | 16% | 94% (active) | 87% (active) |
| COc1cc(Br)c(CC(NC=O)c2ccc3c(c2)OCO3)cc1OC (configuration not stated) | -4% | 81% (active) | 62.5% | -3% | 74% (active) | 66.3% | -5% | 95% (active) | 36.5% | 4% | 95% (active) | 57.4% | 3% | 98% (active) | 96.3% (active) | -1% | 81% (active) | 56.5% |
| COc1ccccc1C(=O)c1ccc2ccccc2c1 | -3% | 71% (active) | 47.2% | -10% | 85% (active) | 73% (active) | 0% | 83% (active) | 61.8% | -6% | 9% | -17.1% | 3% | 74% (active) | 83.6% (active) | -15% | 55% | 42.3% |
| CCCCCCC(/C=C/c1ccccc1)=N\O | 0% | 96% (active) | 98.8% (active) | -1% | 96% (active) | 98.7% (active) | 6% | 96% (active) | 98.8% (active) | -10% | 96% (active) | 98.2% (active) | -2% | 94% (active) | 98.8% (active) | 2% | 95% (active) | 99.2% (active) |
| CN1CC[N+](C)(Cc2ccc(C[N+]3(C)CC[N+](C)(Cc4ccc(CCl)cc4)CC3)cc2)CC1 (configuration not stated) | 2% | 97% (active) | 99.2% (active) | 4% | 95% (active) | 99.4% (active) | 2% | 83% (active) | 99.4% (active) | -3% | 95% (active) | 98.1% (active) | 1% | 98% (active) | 99.5% (active) | 2% | 98% (active) | 99.3% (active) |
| C/C=C/c1cc2c(cc1O)CC[C@@H]1[C@@H]2CC[C@]2(C)[C@@H](O)CC[C@@H]12 | 25% | 97% (active) | 89% (active) | 12% | 98% (active) | 92% (active) | 11% | 97% (active) | 90.7% (active) | 6% | 97% (active) | 92.7% (active) | 22% | 99% (active) | 91.3% (active) | 24% | 97% (active) | 86.7% (active) |
| COc1nc2c(ccn2C2OC(COC(C)=O)C(OC(C)=O)C(OC(C)=O)C2OC(C)=O)c(=O)n1C (configuration not stated) | 2% | -2% | 15.2% | 1% | -4% | 14.8% | -5% | -5% | 4.45% | -2% | -3% | 2.35% | -2% | -8% | -5.9% | 1% | -2% | 2.15% |
| Cc1ccc2c(-c3ccccc3)c3ccccc3cc2c1C | 6% | 3% | 46.1% | 13% | 20% | 16.9% | 8% | 18% | 27.6% | -4% | -11% | 14.5% | -5% | -16% | 37.6% | -3% | 2% | 53.4% |
